Measured values as given in PubChem BioAssay (NCI).
Several values for one entry are separate records, joined by “and”; a condition that tells them apart may be missing. Equal entries are not always repeated. The panel holds about 83,000 compounds, 20% with a hit somewhere; the sample as a whole holds those more often.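 48-hour exposure, single concentration, 96-well plates; percent growth endpoint where 0 means no net growth. Active: below 10.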 Activity calls are given as the source filed them.

The compounds below were run on NCI-H522 lung (assay: NCI-60 one-dose screen, 48 h (100 = growth as untreated, 0 = no growth, -100 = all killed)). Conditions: 0.0025 µM.
Procedure: Growth inhibition of the NCI-H522 human Non-Small Cell Lung tumor cell line is measured as a screen for anti-cancer activity. Cells are grown in 96 well plates and exposed to the test compound for 48 hours. Compounds are tested at a single concentration, which is 10^-5 M for most compounds. The reported endpoint is percent growth (GI% or GIPRCNT), where numbers from 0 - 100% represent growth inhibition, and numbers from -100% - 0 represent cell death. For example, a value of 40 represents 60% growth inhibition. A value of 0 means no net growth occurred over the course of the experiment. A value of -40 indicates 40% of cells at the beginning of the experiment died by the end of the experiment. A value of -100 means all cells are dead at the end of the experiment.
NCI-60 Human Tumor Cell Lines Screen was performed using the standard one-dose NCI protocol, which is described in more detail at https://dtp.cancer.gov/discovery_development/nci-60/default.htm.
Compounds with GIPRCNT values below 10 were considered active. Activity score was based on GIPRCNT using the following formula: […]
Score is 0 for GIPRCNT values of 100 or above, 50 for GIPRCNT values of 0, and 100 for GIPRCNT values of -100.

SMILES	growth
COc1cccc2c1C(=O)c1c(O)c3c(c(O)c1C2=O)C[C@@](O)(C(=O)CO)C[C@@H]3OC1CC(N)C(O)C(C)O1 (stereo not given in full)	78.3% (inactive)

Same assay, conditions: 1 µM

SMILES	growth
COc1cccc2c1C(=O)c1c(O)c3c(c(O)c1C2=O)C[C@@](O)(C(=O)CO)C[C@@H]3OC1CC(N)C(O)C(C)O1 (stereo not given in full)	-10.4% (active)

Same assay, conditions: 10 µM

SMILES	growth
COc1cccc2c1C(=O)c1c(O)c3c(c(O)c1C2=O)C[C@@](O)(C(=O)CO)C[C@@H]3OC1CC(N)C(O)C(C)O1 (stereo not given in full)	-38% (active)

Same assay, conditions: 10 µM unless noted

SMILES	growth
O=C1C=C(O)c2ccccc2C1=O.[Ag]	-34.4% (active)
NNc1ccc2ccccc2c1	79.5% (inactive) and 98.6% (inactive)
COC(=O)C1=COC(C)C2C[n+]3ccc4c([nH]c5ccccc54)c3CC12 (stereo not given)	99.2% (inactive) and 76.1% (inactive)
Nc1c2ccccc2nc2ccccc12	-49% (active) and -11.2% (active) and 30.2% (inactive)
CCCCCCCCCCSC(=N)N	45.6% (inactive)
CS(=O)(=O)OC1CC(n2ccc(=O)[nH]c2=O)OC1COC(c1ccccc1)(c1ccccc1)c1ccccc1 (stereo not given)	86.1% (inactive)
O=C1C=CC(=CC=C2C=CN(CCCCCCCCCCCO)C=C2)C=C1	18.2% (inactive)
CCCCCCCCCCCC[N+](C)(C)Cc1ccccc1	-4.63% (active)
O=C(/C=C/c1cccnc1)c1ccccc1	-44.2% (active)
CC[N+](CC)=c1ccc2nc3c(cc(N)c4ccccc43)oc-2c1	-48.4% (active)
Oc1ccc(N=Nc2ccccn2)c(O)c1	29.3% (inactive)
O=C(C(=Cc1ccccc1)C(=O)c1ccccc1)c1ccccc1	75.2% (inactive) and 68.9% (inactive)
CSC1SCC2C(=O)N(C)C(C(C)C)C(=O)OCC(NC(=O)c3cnc4ccccc4n3)C(=O)NC(C)C(=O)N(C)C1C(=O)N(C)C(C(C)C)C(=O)OCC(NC(=O)c1cnc3ccccc3n1)C(=O)NC(C)C(=O)N2C (stereo not given)	-16.1% (active)
O=[N+]([O-])C1=C(c2ccccc2)SC=C(c2ccccc2)S1	42% (inactive)
O=C1NC(=O)c2cc([N+](=O)[O-])ccc21	102% (inactive)
Cc1nc(N=C(N)N)nc2ccc3ccccc3c12	-35.1% (active)
COC1OCC(O)C(O)C1O (stereo not given)	97.5% (inactive)
O=C(O)COc1ccc(OCC(=O)O)cc1	-3.87% (active)
COc1ccc(CC(=O)c2ccc(O)cc2O)cc1	4.52% (active)

SMILES	growth
CN(C)C(=S)SC(=S)N(C)C	77.4% (inactive) and 61.1% (inactive)
NNc1c2ccccc2nc2ccccc12	33.2% (inactive)
OC(CN1CCCC2CCCCC21)c1cc2ccccc2c2ccccc12 (stereo not given)	80.1% (inactive)
COc1c(O)cc2oc3cc(O)c(CC=C(C)C)c(O)c3c(=O)c2c1CC=C(C)C	60.4% (inactive)
CC(=O)OCC(OC(C)=O)C(OC(C)=O)C(OC(C)=O)C(OC(C)=O)C(/C=N/Nc1ccccc1)=N/Nc1ccccc1 (stereo not given)	40.6% (inactive)
CCCCCCCCCCCCSC(=NC)NC	57.7% (inactive) and 85% (inactive)
N=S(c1ccccc1[N+](=O)[O-])c1ccccc1[N+](=O)[O-]	-77.5% (active)
CCCCCCCCCCCCCCCCCCOCC(COP(=O)([O-])OCC[N+](C)(C)C)OC (stereo not given)	73% (inactive)
O=C(Nc1ccc(C(=O)O)c(O)c1)c1ccccc1	93.3% (inactive) and 89.8% (inactive)
Nc1ccc2cc3ccc(N)cc3nc2c1	-50.9% (active)
CCCC1CCC(=C2C(=O)CCC2=O)O1 (stereo not given)	121% (inactive) and 83.9% (inactive)
Clc1cc(Cl)c(Cl)nn1	80.7% (inactive)
Cc1cc(O)c(C(C)C)cc1Cl	101% (inactive)
COc1cccc2c1C(=O)c1c(O)c3c(c(O)c1C2=O)C[C@@](O)(C(C)=O)C[C@@H]3OC1CC(N)C(O)C(C)O1 (stereo not given in full)	-52% (active)
CO[C@H](C(=O)[C@@H](O)[C@@H](C)O)[C@@H]1Cc2cc3cc(OC4CC(OC5CC(O)C(O)C(C)O5)C(O)C(C)O4)c(C)c(O)c3c(O)c2C(=O)[C@H]1OC1CC(OC2CC(OC3CC(C)(O)C(O)C(C)O3)C(O)C(C)O2)C(O)C(C)O1 (stereo not given in full)	-44.7% (active)
CCN1/C(=C/C=C/C=C/c2sc3ccccc3[n+]2CC)Sc2ccccc21	-57.6% (active)
O=C(/C=C/c1ccccn1)c1ccccc1	-75.6% (active)
Clc1ccc(/C=C/c2ccccn2)c(Cl)c1	81.2% (inactive)
